Compound activity deposited in PubChem by National Center for Advancing Translational Sciences (NCATS).
ELG1 genotox – qHTS screen for small molecules that induce genotoxicity in human embryonic kidney (HEK293T) cells expressing luciferase-tagged ELG1 | AID 504466, 2011 | 1.3% of 330,000 active | Potency, µM (series often up to 46 µM), for the others: at the top dose activity change, positive = activation, hits mostly activators | HEK293T ELG1-luciferase reporter, luminescence, 16 h; note: % of control where 0% means no effect; nearly all actives have a fitted effect of over 60% in size
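Quantitative HTS format in 1536-well plates. HEK293T ELG1-luciferase reporter cells receive test compound and are incubated 16 hr at 37 °C, 5% CO2; ONE-Glo added, 30 min room temperature, then luminescence read.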
Rab9 promoter act – qHTS Assay for Rab9 Promoter Activators. AID 485297, 2010. Potency, µM (series often up to 9.22 µM), for inactives: at the highest dose activation, negative = inhibition, usual class: activators. Huh7 Rab9 promoter-luciferase reporter, luminescence, 24 h. 2.8% of 320,000 active; note: % of control where 0% means no effect; nearly all actives have a fitted effect of over 60% in size
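Luciferase signal after 10 min detection reagent at ambient indicates Rab9 promoter upregulation; stably transfected Huh7 cells were treated 24 h with compound in DMSO at 37 °C, 5% CO2.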
NPC1 prom act – qHTS Assay for NPC1 Promoter Activators; Huh7 NPC1 promoter luciferase reporter, 24 h; Potency, µM (doses to about 9.22 µM), inactives show at the top dose activation, hits mostly activators; 2.4% of 320,000 active; note: % of control where 0% means no effect; nearly all actives have a fitted effect of over 60% in size
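Huh7 cells stably carrying NPC1 promoter–luciferase, plated in Opti-MEM with 10% FBS for 2 h, were exposed to compound in DMSO for 24 h at 37 °C; luciferase reagent was added for 10 min and luminescence read.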
SMN2 splice up – qHTS Assay for Enhancers of SMN2 Splice Variant Expression; HEK293 SMN2-luciferase splicing reporter, luminescence, 30-36 h; Potency, µM (top dose mostly 46.1 µM), for inactives: top-dose activity change, positive = activation, hits mostly activators; 2.8% of 210,000 active; AID 1458, 2008; note: % of control where 0% means no effect; nearly all actives have a fitted effect of over 55% in size
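HEK293 cells carry an SMN2 […]–luciferase reporter in which exon 7 inclusion puts luciferase in frame. Cells were plated 10-12 h before compound addition, then incubated 30-36 h at 37C. ONE-Glo luminescence was read; sodium butyrate at 4.5 mM final served as control.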
FLuc modulator – qHTS profiling assay for firefly luciferase inhibitor/activator using purifed enzyme and Km concentrations of substrates (counterscreen for miR-21 project). purified FLuc, Km substrates, luminescence inhibition. Potency, µM (titrated, usually from 57.5 µM), without a hit: at the top dose activity change, negative = inhibition, hits mostly inhibitors. 6.9% of 360,000 active. AID 588342, 2011;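 note: plate controls were vehicle for no effect and reference inhibitor for full effect; nearly all actives have a fitted effect of over 55% in size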
Target sequence (P08659 whole entry, looked up): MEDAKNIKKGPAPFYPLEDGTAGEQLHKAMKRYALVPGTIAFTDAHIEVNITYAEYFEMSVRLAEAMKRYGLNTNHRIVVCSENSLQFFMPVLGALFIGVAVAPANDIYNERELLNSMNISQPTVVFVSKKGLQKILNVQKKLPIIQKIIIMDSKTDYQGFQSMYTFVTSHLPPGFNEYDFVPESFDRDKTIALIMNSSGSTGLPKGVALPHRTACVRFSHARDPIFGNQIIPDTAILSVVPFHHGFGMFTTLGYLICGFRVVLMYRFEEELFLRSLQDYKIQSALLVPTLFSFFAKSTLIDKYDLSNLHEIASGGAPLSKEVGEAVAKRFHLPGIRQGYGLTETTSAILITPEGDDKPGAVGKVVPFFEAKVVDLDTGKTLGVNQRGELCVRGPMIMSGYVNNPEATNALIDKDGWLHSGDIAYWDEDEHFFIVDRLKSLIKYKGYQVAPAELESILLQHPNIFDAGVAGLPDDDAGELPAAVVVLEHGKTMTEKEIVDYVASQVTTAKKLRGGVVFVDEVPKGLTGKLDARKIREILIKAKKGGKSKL
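Purified P. pyralis luciferase, 10 nM final, with Km-level 10 uM D-luciferin and 10 uM ATP in 50 mM Tris acetate pH 7.5, 10 mM Mg acetate, 0.01% Tween-20, 0.05% BSA; 6-point qHTS titration about 60 µM downward; luminescence read.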
ELG1 repair inh – qHTS screen for small molecules that inhibit ELG1-dependent DNA repair in human embryonic kidney (HEK293T) cells expressing luciferase-tagged ELG1. Potency, µM (series often up to 46.1 µM), without a hit: at the highest dose activity change, negative = inhibition, most hits filed as inhibitors. AID 504467, 2011. HEK293T ELG1-luciferase reporter, luminescence, 16 h; DNA damage induced by 5-fluorouridine. 2.3% of 330,000 active; note: % is set by controls: 0 for no effect and ±100 for the full control effect; nearly all actives have a fitted effect of over 55% in size
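Quantitative HTS, concentration-response format. 2,000 cells/well co-treated with 5-fluorouridine and compound, 16 hr in 5% CO2 at 37 °C; ONE-Glo luminescence read after 30 min.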
Starred values were filed as active, the others as inactive; u = inconclusive; x = not tested or not shown; [ ] = another dose, or the depositor's remark. In the library only some 9.2% were active in any assay of this set; here they are far more common. Calls come from the whole dose curve; as a rule, active = well fitted curve in the direction sought with a large enough effect; inconclusive = small, poorly fitted or top-dose-only effect, or another doubt; inactive = no such curve, though single readings can be large; an effect the other way counts as inactive or inconclusive. Potency is the fitted concentration of half-maximal effect.

SMILES	ELG1 genotox	Rab9 promoter act	NPC1 prom act	SMN2 splice up	FLuc modulator	ELG1 repair inh
CC(C)c1ccc(S(=O)(=O)NCc2ccc3c(c2)OCO3)cc1	-0.3%	-9.8%	-1.2%	x	-5.9%	5.7%
Cc1ccnc(NC(=O)Nc2ccc3c(c2)OCO3)c1	u	0.501µM*	0.631µM*	6.31µM*	1.9µM*	u
Cc1cccc(NC(=O)CCc2c(C)nn(-c3ccc(N4CCOCC4)nn3)c2C)c1	6.4%	25.7%	28.3%	x	15.1µM*	u
Cc1nc2ccc(NC(=O)COc3cccc(F)c3)cc2s1	5.5%	-3.4%	-3.2%	-9.9%	u	0.1%
Cc1ccc(/C=C/C(=O)OCC(=O)c2ccc3c(c2)NC(=O)CO3)o1	-3.7%	x	x	x	x	11.6µM*
COc1cccc(OC)c1C(=O)Nc1ccc2c(c1)CCCN2S(=O)(=O)c1ccc(C)cc1	-5.2%	-1.5%	-1.8%	x	1.0%	0.0%
Cc1ccc(NS(=O)(=O)c2ccc(Cl)c(C(=O)Nc3ccccc3-c3nc4ccccc4[nH]3)c2)cc1C	-8.8%	-6.8%	-4.3%	-72.6%	-11.4%	9.2µM*
O=S1(=O)N=C(Nc2ccc(O)cc2)c2ccccc21	-0.5%	-2.9%	0.8%	6.7%	-3.1%	10.0%
Cc1oc(C(C)(C)C)cc1C(=O)Nc1cccc(/C=C/C(=O)O)c1	10.2%	-19.4%	-3.0%	0.1%	12µM*	6.5%
COc1ccc(Nc2nc(N)nc(CSc3nc(C)cc(C)n3)n2)cc1	8.8%	-8.7%	-4.8%	x	-19.7%	-1.7%
NS(=O)(=O)c1ccc(N2CCN(CCOc3ccc(Cl)cc3)CC2)nc1	-19.0%	-10.9%	-4.7%	x	0.3%	u
CCOc1ccc(-c2nc(CS(=O)(=O)CC(=O)NCc3ccc(F)cc3)c(C)o2)cc1	5.1%	u	-1.6%	x	u	-17.0%
Fc1ccc(/C=N/NC2=Nc3cccc4cccc2c34)cc1	11.6µM*	1.58µM*	1.58µM*	11.2µM*	1.69µM*	u
Cc1ccccc1CNC(=O)c1cc2cc(S(=O)(=O)N3CCCCC3)ccc2n1C	x	x	x	x	0.6%	x
Cc1ccc2nc(NC(=O)c3ccc(NS(=O)(=O)c4cccs4)cc3)sc2c1	9.2%	15.9%	15.4%	-7.7%	12µM*	-1.7%
Cc1cccc(NC(=S)Nc2cccc3ccccc23)c1	-3.2%	4.0%	13.0%	x	-8.0%	1.5%
Cc1ccc(S(=O)(=O)NC2CCSC2=O)cc1C (stereo not given)	0.1%	-3.0%	-4.8%	x	-1.1%	28.5%
CC(C)(C)C(=O)NCC12C=CC(O1)C1C(=O)N(c3ccccc3)C(=O)C12 (stereo not given)	-0.6%	-0.2%	-4.4%	-18.6%	1.6%	9.1%
C=CCC[C@H](Cc1ccc(F)cc1)C(=O)OC[C@@H](Cc1c[nH]c2ccccc12)NC(=O)[C@H](CC=C)CC(=O)N(CCO)Cc1ccccc1	-12.6%	x	x	x	x	16.4µM*
Cc1nc(Nc2nc(CSc3nc4ccccc4[nH]3)cc(=O)[nH]2)nc2ccccc12	-13.5%	0.3%	-2.1%	-51.9%	-16.3%	13µM*
COc1ccc(CCNC(=O)CCc2c(C)c3cc4c(C)coc4c(C)c3oc2=O)cc1OC	x	x	x	-12.0%	-12.7%	x
Cc1ccccc1NC(=O)COC(=O)/C=C/c1cn(-c2ccccc2)nc1-c1cccnc1	0.3%	-6.5%	-5.8%	11.4%	-4.2%	u
C#CCNC(=O)/C=C/c1ccc(OC)cc1	u	u	28.0%	14.1µM*	21.3µM*	u
COc1ccc(N(C(=O)CNC(=O)c2cccs2)C(C(=O)NCC2CCCO2)c2ccccc2)c(OC)c1 (stereo not given)	-0.9%	-6.0%	0.1%	x	-0.6%	0.2%
Cc1c(C(=O)N(Cc2cccc(F)c2)C2CCS(=O)(=O)C2)oc2cc(Br)ccc12 (stereo not given)	x	x	x	-3.8%	-9.5%	x
SMILES	ELG1 genotox	Rab9 promoter act	NPC1 prom act	SMN2 splice up	FLuc modulator	ELG1 repair inh
COc1ccc(NC(=O)Nc2ccc3nonc3c2)cc1	2.9%	3.55µM*	u	x	u	u
C/C(=N\NC(=O)c1ccccc1)c1ccc(NC(=O)c2cccs2)cc1	u	u	28.1%	x	u	u
Cc1cc(Nc2ccc(C)c(Cl)c2)nc(N2CCOCC2)n1	1.3%	10.2%	21.9%	x	-11.8%	20.6µM*
Cc1nnc(NC(=O)c2ccco2)s1	7.2%	2.4%	-1.2%	5.6%	0.1%	u
CCc1ccccc1NC(=O)Cn1c(=O)n(Cc2ccc3c(c2)OCO3)c(=O)c2ccc(C(=O)NC3CCCCC3)cc21	x	x	x	0.5%	2.0%	x
Cc1ccc(-n2ncc3c(N4CCN(Cc5ccccc5)CC4)ncnc32)cc1Cl	x	x	x	x	-11.1%	x
Cn1cc(C(=O)Nc2ccc3c(c2)CCC3)cn1	u	29.5%	23.4%	x	21.3µM*	u
CCOC(=O)c1cc(C(=O)Nc2ccccc2F)nn1C	4.47µM*	2µM*	2.24µM*	12.6µM*	8.49µM*	u
CCOc1ccc(Nc2nc3ccccc3n3nnnc23)cc1	u	4.47µM*	27.4%	14.2%	u	u
COc1ccccc1/C=N/N1C(=O)C(CC(=O)Nc2ccc([N+](=O)[O-])cc2OC)SC1=Nc1cccc(C)c1C (stereo not given)	-7.2%	-20.8%	-12.5%	-14.7%	-0.2%	5.8µM*
Cc1ccc(OCC(=O)N(C)CC(=O)Nc2ccc(Cl)c(C(F)(F)F)c2)c([N+](=O)[O-])n1	-3.5%	0.9%	-5.6%	x	2.1%	-26.1%
Cc1cc2nc(N3C(=O)CNC3=S)sc2cc1C	18.3µM*	0.447µM*	0.447µM*	3.98µM*	0.536µM*	u
C/C=C/c1ccc(OCC(=O)Nc2cc(OC)c(OC)c(OC)c2)c(OC)c1	-10.8%	-0.7%	-6.5%	-13.7%	-9.2%	14.6µM*
CCCCCn1c(=O)[nH]c2cc(C(=O)NC(C)CC)ccc2c1=O (stereo not given)	x	x	x	-0.1%	0.6%	x
Cc1ccc(C(=O)Nc2cnc3sc(C)nn3c2=O)cc1	u	u	u	12.6µM*	-5.7%[2.3 µM]	u
COC(=O)c1ccc(NC(=O)C(=O)c2cccn2C)cc1	u	0.355µM*	0.398µM*	0.891µM*	1.9µM*	u
CCc1ccc(CNC(=O)c2cnc3sc(N4CCOCC4)nn3c2=O)cc1	x	x	x	x	2.9%	x
